The values that follow come from ChEMBL document CHEMBL4513216, “Probing the Open Global Health Chemical Diversity Library for Multistage-Active Starting Points for Next-Generation Antimalarials” (ACS Infect Dis, 2020).

Hit rate of the full screen: of about 69,000 compounds, about 8,600 (12%) showed an effect of 50% or more. For the sample, strong results were picked, then their nearest neighbours and some compounds at random.

In the assay the test system is Plasmodium berghei. As to the kind of experiment: Screen against P. berghei liver stage (PbLuc), transformed with Luciferase, at 10uM. In kind it is functional, HepG2. Conditions: tested at 10 uM.
As for `O=c1c2cccc(C(F)(F)F)c2ncn1C1CCNC1` (stereo not drawn), the INHIBITION is on record as 53.6%. The value for `CN(C)CCCN(Cc1cnn(C)c1)Cc1ccco1` was -9.35%. To `COc1cccc(C2SCC(=O)Nc3ccsc32)c1` (stereo not drawn) belongs 3.68%. The value for `CC(Cn1ccnc1)NC(=O)N1CCCN(Cc2cccs2)CC1` (stereo not drawn) was 21.5%; that for `Cn1cc(C(=O)N2C[C@H]3CC(Oc4ccccc4)C[C@H]3C2)cn1` (stereo partly drawn) was 3.92%; that for `CC(C)C1CN(c2cccc(C#N)n2)CCCN1Cc1ccc(F)cc1` (stereo not drawn) was 68.5%. On to `COc1ccccc1Oc1cncc(C2CCCN(CC(N)=O)C2)n1` (stereo not drawn), for which the INHIBITION is listed as 20.8%.

Turning to `Cc1cccc(NC2CCN(C(=O)Nc3cc(C)on3)CC2)n1`, the INHIBITION came to 37.2%.

On to `CC(C)c1n[nH]c(C2CN(C(=O)COCC(F)(F)F)CCO2)n1` (stereo not drawn), for which the INHIBITION is on record as 31.6%.

For the compound `c1nc2n(c1CN1CCCCC1)CCN(C1CCOC1)CC2` (stereo not drawn), the INHIBITION is reported as -33.9%.

On to `COCC(=O)N1C[C@H]2CN(Cc3cccc(F)c3)C(=O)[C@H]2C1`, for which the INHIBITION was determined as 50.9%. On to `CCCN(C)S(=O)(=O)N1CCCC1c1ccco1` (stereo not drawn), for which the INHIBITION amounted to 10.47%.

For the compound `CC1c2ncc(CNC(=O)C3CC3)n2CCN1Cc1ccccn1` (stereo not drawn), the INHIBITION is recorded as -88.3%. The value for `CCCc1nnc(NCCc2noc(C3CCC3)n2)o1` was 12.7%; that for `COc1cccc2c(C)c(C(=O)N3CCNCC3C(N)=O)[nH]c12` (stereo not drawn) was 24.35%; that for `CN(Cc1cnn(C)c1)C1CCN(c2cccc(-c3cscn3)c2)CC1` was 45.6%.

As to `CNC(=O)[C@@H]1C[C@@H](N)CN1Cc1ccc2cccc(OC)c2n1`, the INHIBITION worked out at 55.5%. Consider `O=C(Cc1ccsc1)N1C[C@@H]2CN(Cc3ccoc3)CCO[C@@H]2C1`, for which the INHIBITION was 16.5%. The value for `C1CC(CN2CC[C@@H]3O[C@@H](c4nnc(C5CC5)o4)C[C@H]3C2)CCO1` was 14.5%. To `O=C(NCC1CCOC1)Nc1ccc(Oc2cccc(F)c2)nc1` (stereo not drawn) belongs -8.15%; to `Cc1nc2cc(O)nn2c(C)c1CCC(=O)NCCc1ccccc1`, 22.3%; to `Cc1nnc(CNC(C)c2cc(C)c(F)c(C)c2)s1` (stereo not drawn), 36.2%. The value for `COc1cc(F)ccc1N(C)Cc1ccncc1` was -24.9%; that for `CCC(=O)N1CC[C@H]2[C@H](C[C@@H](Cn3cccn3)N2c2nccs2)C1` was 21.6%; that for `N#Cc1cccc(CN2CCCC2Cn2cncn2)c1` (stereo not drawn) was 7.18%. Consider `Cc1nc(C2CCCN(C(=O)c3cccc4c3OCCO4)C2)no1` (stereo not drawn), for which the INHIBITION is 15.3%.

Take `CC(C)N1CCCn2nc(C(=O)NCc3ccccc3F)cc2C1`: the INHIBITION was determined as 62.6%. The value for `c1ccc(Cc2nc(CNC3CCC4(CCNCC4)CC3)no2)cc1` was 53.7%; that for `CCN(Cc1cccs1)C(=O)c1ccc(=O)n(C)c1` was 28.7%; that for `CC(C)CN1CCCC1c1ccc(C(=O)Nc2cn(C)nn2)s1` (stereo not drawn) was 47.9%. The value for `CS(=O)(=O)N1CCC2(CC1)COC(COc1ccccn1)C2` (stereo not drawn) was -27.9%.

As for `O=C(O)CCc1nc2nccc(C(F)(F)F)n2n1`, the INHIBITION is -25.6%. To `COCCN1CCC2(CCN(CC3CC3)CC2)C1=O` belongs 8.85%; to `Cc1ncoc1C(=O)N1C[C@H]2CCC[C@@]2(COCc2cccnc2)C1`, 60.1%; to `Cc1nc(CN2CCCC(CCc3ccccc3F)C2)c[nH]1` (stereo not drawn), 57.6%. For `COCC(=O)N1CCC(c2nc3ccc(N4CCOCC4)cn3n2)CC1`, the INHIBITION is on record as 45.2%. The value for `O=C(c1ccccn1)N1C[C@H]2CC[C@@H](C1)N(C(=O)Cc1cccs1)C2` was 4.13%; that for `COCCN(Cc1ccc(C)cc1)Cc1nccn1C` was 43.4%; that for `CC(C)c1nnc(N2C[C@H]3CC[C@@H](C2)N(Cc2ccccc2)C3)s1` was 87.2%. The value for `Cc1ccc(N2CC[C@H]3C[C@H](C(=O)NCc4ccco4)O[C@H]3C2)nn1` was 14.5%.

Turning to `Cc1cc(O)nc(C2CN(CCC(F)(F)F)CCO2)n1` (stereo not drawn), the INHIBITION worked out at -6.92%.

`O=C(c1cscn1)N1CC[C@H]2C[C@@H](c3ccncn3)O[C@@H]2C1`: the INHIBITION was found to be 43.9%.

For `NCc1cn(CC2CCCN(C(=O)CC3=CCCCC3)C2)nn1` (stereo not drawn), the INHIBITION came to 58.5%. As to `O=C(NCC1CCCO1)c1ccc(S(=O)(=O)NCCc2cn[nH]c2)cc1` (stereo not drawn), the INHIBITION was -17.5%.

Consider `CC(=O)NCC1CCC2(CCN(c3ncnc4oc(C)nc34)CC2)O1` (stereo not drawn), for which the INHIBITION is listed as 34.9%.

For `COc1ccccc1C1CC(=O)Nc2nc(N3CCCCC3)sc21` (stereo not drawn), the INHIBITION was 15.1%. Take `CC[C@H](C)[C@H](N)C(=O)Nc1nc(-c2cnc(N(C)C)nc2)cs1`: the INHIBITION is 21.9%.

Regarding `COCCCN1CCCN(C(C)C(=O)Nc2ccnn2C(C)C)CC1` (stereo not drawn), the INHIBITION was 0.139%.

On to `CC(=O)N1CCN(CCOc2ccc(F)cc2)CC(C(N)=O)C1` (stereo not drawn), for which the INHIBITION is listed as 12.3%. To `O=C(Cc1csc(-c2ccccc2Cl)n1)NCc1cccc(C(=O)O)c1` belongs 17.1%. Take `CCc1nccn1C1CCCN(C(=O)c2ccoc2C)C1` (stereo not drawn): the INHIBITION stood at 21.6%. To `COCC(C)NC(=O)c1cn(C(C)C)cc2c(=O)[nH]nc1-2` (stereo not drawn) belongs 22%; to `CCCc1nnc(NC(=O)Cc2c(C)nc(C)[nH]c2=O)s1`, 16.585%.
